Assay results as given in PubChem BioAssay (NCATS).
Where “and” joins values, the source holds several entries; their conditions need not be identical. Equal values may be shown once. Records with an inconclusive call do not appear. Calls of active or inactive are those of the source. Unless noted, calls come from the whole dose curve; as a rule, active = well fitted curve in the direction sought with a large enough effect; inconclusive = small, poorly fitted or top-dose-only effect, or another doubt; inactive = no such curve, though single readings can be large; an effect the other way counts as inactive or inconclusive.

How the values were obtained:
[1] = Cell Viability - LYMP2-001 (AID 921);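 note: series mostly up to about 92 µM; 0% = DMSO only and full inhibition = tetraoctylammonium bromide control wells; nearly all actives have a fitted effect of over 70% in size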
Summary of the method: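 Human lymphoblastoid LYMP2-001 cells, 2500 per well, in complete medium, treated 24 h at 37 C. Viability from cellular ATP by CellTiter-Glo luminescence; AC50 from Hill-equation fits of qHTS concentration-response.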

[2] = MultiTox-Fluor Cytotoxicity Assay - LYMP1-001 - Live Cells (AID 947);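 note: 0% = DMSO only and full inhibition = tetraoctylammonium bromide control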
[3] = MultiTox-Fluor Cytotoxicity Assay - LYMP1-002 - Dead Cells (AID 960);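 note: 0% = DMSO and 100% = tetraoctylammonium bromide; nearly all actives have a fitted effect of over 60% in size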
Summary of the method: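 Human lymphoblastoid cells (LYMP1-002), 2500/well in complete medium, were exposed to compounds for 16 hr at 37 C. Dead-cell protease activity was read as bis-AAF-R110 fluorescence (Ex/Em 485/520), normalized to DMSO and 15 uM tetraoctylammonium bromide; AC50 from Hill fits.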

[4] = Cell Viability - LYMP1-003 - Assay at 24 hr (AID 963);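 note: plate controls were DMSO only for no effect and tetraoctylammonium bromide positive control for full effect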
Summary of the method: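 Human lymphoblastoid LYMP1-003 cells (2500/well) were rested 5 hr at 37 C, then exposed to compounds in complete medium for 24 hr at 37 C. Cellular ATP was quantified by CellTiter-Glo luminescence, and AC50 values came from Hill fits of concentration-response data.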

[5] = molecular target: Estrogen receptor (Homo sapiens) (UniProt P03372); assay: qHTS assay for small molecule antagonists of estrogen receptor alpha signaling (AID 588513; active = well fitted curve in the direction sought with a large enough effect in the signal ratio, with a control signal flat, not every such curve was filed as active; the % refers to the signal ratio; note: % is set by controls: 0 for no effect and ±100 for the full control effect)
Summary of the method: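 ER-alpha-UAS-bla GripTite HEK 293 cells in 2% charcoal/dextran-treated FBS medium; compounds titrated (1:2, duplicate), then stimulated with 0.5 nM 17-beta-estradiol for 18 h at 37C. CCF4 beta-lactamase fluorescence; Hill-fit IC50 and efficacy.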

[6] = molecular target: Estrogen receptor (Homo sapiens) (UniProt P03372); assay: qHTS assay for small molecule agonists of estrogen receptor alpha signaling (AID 588514; calls by dose curve;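 note: 0% = vehicle only and 100% = reference agonist; nearly all actives have a fitted effect of over 70% in size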)
Summary of the method: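 ER-alpha-UAS-bla GripTite HEK 293 cells in medium with 2% charcoal/dextran-treated FBS were treated with compound titrations at 37 C for 18 hrs; beta-lactamase reporter read by CCF4 fluorescence after 2 hrs at RT.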

[7] = molecular target: Peroxisome proliferator-activated receptor gamma (Homo sapiens) (UniProt P37231); assay: qHTS assay for small molecule agonists of peroxisome proliferator-activated receptor gamma signaling (AID 588536; active = well fitted curve in the direction sought with a large enough effect in the signal ratio, with a control signal flat, not every such curve was filed as active; the % refers to the signal ratio;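 note: 0% = DMSO basal wells and 100% = rosiglitazone at 2 µM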)
Summary of the method: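 HEK293 UAS-bla reporter line, 1% charcoal/dextran FBS; titration, 16 h, 37 C; CCF4 loading 2 h RT; fluorescence 460/530 nm. Normalized to rosiglitazone 2 uM = 100%, DMSO = 0%.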

[8] = molecular target: Peroxisome proliferator-activated receptor gamma (Homo sapiens) (UniProt P37231); assay: qHTS assay for small molecule antagonists of peroxisome proliferator-activated receptor gamma signaling (AID 588537; active = well fitted inhibition curve with a large enough effect in the signal ratio, with a control signal flat, not every such curve was filed as active; the % refers to the signal ratio;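 note: reporter cells co-stimulated with 50 nM rosiglitazone agonist during compound treatment; % of control where 0% means no effect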)
Summary of the method: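 Step one: plate 3000 HEK293 UAS-bla cells per well in medium with 1% stripped serum and hold 6-6.5 h at 37 C. Step two: add compound and 50 nM agonist for 16 h. Step three: CCF4 loading, fluorescence read.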

[9] = qHTS assay for small molecule agonists of retinoid X receptor alpha signaling (AID 588544; calls by dose curve;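 for activation: 0% = DMSO basal wells and 100% = reference agonist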); settings: HEK293T RXRa-UAS-bla, beta-lactamase reporter, 18 h; 530 nm emission
[10] = molecular target: Retinoic acid receptor RXR-alpha (Homo sapiens) (UniProt P19793); assay: as above
[11] = molecular target: Thyroid hormone receptor beta (Homo sapiens) (UniProt P10828); assay: qHTS assay for small molecule agonists of thyroid hormone receptor beta signaling (AID 588545; calls by dose curve)
Summary of the method: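 Agonist activity was read as beta-lactamase CCF4 fluorescence (405 ex, 460/530 em), scaled between DMSO (0%) and 10 nM T3 (100%), then Hill-fitted for EC50 and efficacy. HEK 293 TR-UAS-bla cells in 2% charcoal/dextran FBS medium were exposed 18 h at 37 C.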

[12] = molecular target: Thyroid hormone receptor beta (Homo sapiens) (UniProt P10828); assay: qHTS assay for small molecule antagonists of thyroid hormone receptor beta signaling (AID 588547; active = well fitted inhibition curve with a large enough effect in the signal ratio, with a control signal flat, not every such curve was filed as active; the % refers to the signal ratio;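 note: cells stimulated with 0.4 nM T3 agonist during compound exposure; series mostly up to about 77 µM; % is set by controls: 0 for no effect and ±100 for the full control effect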); settings: TR-UAS-bla HEK293, beta-lactamase ratio, antagonist mode, 18 h
Summary of the method: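 TR-UAS-bla GripTite HEK293 cells in 2% charcoal/dextran FBS medium; compounds 0.59 nM to 92 uM with T3 at 0.4nM final, 18 h at 37 C. Beta-lactamase read by CCF4 fluorescence (460/530 nm); Hill fits gave IC50 and efficacy.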

[13] = molecular target: Voltage-gated inwardly rectifying potassium channel KCNH2 (Homo sapiens) (UniProt Q12809); assay: qHTS Assay for Small Molecule Inhibitors of the Human hERG Channel Activity (AID 588834);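 note: top concentration of the series differs between compounds; % is set by controls: 0 for no effect and ±100 for the full control effect; lower thallium flux fluorescence means stronger hERG block; nearly all actives have a fitted effect of over 50% in size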
Summary of the method: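 U2OS cells BacMam-transduced with hERG, 2000 cells/well, compound ~10 min at 37 °C before stimulation buffer. FluxOR thallium flux fluorescence read kinetically on FDSS; decrease indicates block; AC50 from Hill fits.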

[14] = qHTS assay for small molecule activators of the p53 signaling pathway (AID 651743; active = well fitted activation curve with a large enough effect in the signal ratio, not every such curve was filed as active; the % refers to the signal ratio; note: potency is the fitted concentration of half-maximal effect; for activation: series mostly up to about 92 µM; % of control where 0% means no effect); settings: HCT-116 p53RE-bla, beta-lactamase FRET ratio, 16 h; activation: stronger effect = higher value
Summary of the method: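 HCT-116 p53RE-bla, 4,000 cells/well; 5 h settle; cpd/DMSO 16 h, 37 C; LiveBLAzer B/G 2 h RT; fluorescence intensity.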

[15] = qHTS assay for small molecule disruptors of the mitochondrial membrane potential - 1 hr assay (AID 651754; calls by dose curve; note: % is set by controls: 0 for no effect and ±100 for the full control effect; nearly all actives have a fitted effect of over 35% in size)
Summary of the method: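 HepG2 cells, attached overnight at 37C, were exposed to compound or DMSO vehicle for 1 hr at 37C, 5% CO2, then stained with Mito-MPS dye for 30 min. Red aggregate versus green monomer fluorescence reports membrane potential.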

[16] = molecular target: Tumor necrosis factor (Homo sapiens) (UniProt P01375); assay: qHTS assay to identify small molecules that stimulate Tumor Necrosis Factor-alpha (TNF-alpha) secretion (AID 651757; active = well fitted curve in the direction sought with a large enough effect in the signal ratio; the % refers to the signal ratio; note: 0% is about no effect)
Summary of the method: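 THP-1 cells were exposed to compounds for 17 hrs at 37 C, after which secreted TNF-alpha was measured by homogeneous HTRF (TR-FRET) using cryptate- and XL665-labeled anti-TNF-alpha antibodies, read after 3 hr at room temperature.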

[17] = qHTS assay for small molecule antagonists of the retinoid-related orphan receptor gamma (ROR-gamma) signaling pathway - cell viability counter screen (AID 720652; active = well fitted curve in the direction sought with a large enough effect in the repeat runs; an effect the other way counts as inactive or inconclusive;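 note: CHO reporter cells with doxycycline-induced ROR-gamma expression; series mostly up to about 92 µM; compound exposure lasted 16 hr before ATP read; % is set by controls: 0 for no effect and ±100 for the full control effect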)
Summary of the method: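 Counter screen in CHO cells carrying TET-inducible ROR-gamma and an ROR response element-luciferase reporter; cells plated 5 hr, compound pinned, doxycycline added, then 16 hr at 37 C. Viability read as intracellular ATP by CellTiter-Glo luminescence.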

[18] = qHTS assay for cell viability of the p53RE-bla HCT-116 cell line (AID 743292); note: % is set by controls: 0 for no effect and ±100 for the full control effect; nearly all actives have a fitted effect of over 55% in size
Summary of the method: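 Quantitative high-throughput format: compounds in DMSO were pinned onto p53RE-bla HCT-116 cells (4,000/well) and incubated 16 h at 37 C. Total intracellular ATP, read by CellTiter-Glo luminescence, reflects viable cell number.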

[19] = molecular target: Nuclear receptor subfamily 1 group I member 2 (Rattus norvegicus) (UniProt Q9R1A7); assay: qHTS assay for small molecule activators of the rat pregnane X receptor (rPXR) signaling pathway (AID 651751; call rule not given here; note: 0% is about no effect); settings: rPXR reporter cells, luciferase (One-Glo), 24 h
[20] = molecular target: Ubiquitin carboxyl-terminal hydrolase 1 (Homo sapiens) (UniProt O94782); assay: Inhibitors of USP1/UAF1: Pilot qHTS (AID 504865); note: nearly all actives have a fitted effect of over 35% in size; note: potency is the fitted concentration of half-maximal effect
Summary of the method: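 USP1/UAF1 complex at 1 nM preincubated 15 min at room temperature with compound, then Ub-Rho substrate added at 150 nM final. Fluorescence (480/540 nm) read kinetically in 50 mM HEPES pH 7.8, 0.5 mM EDTA, 1 mM TCEP, 0.1 mg/ml BSA, 0.01% Tween-20.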

Peroxisome proliferator-activated receptor gamma (Homo sapiens), sequence (P37231 whole entry, looked up): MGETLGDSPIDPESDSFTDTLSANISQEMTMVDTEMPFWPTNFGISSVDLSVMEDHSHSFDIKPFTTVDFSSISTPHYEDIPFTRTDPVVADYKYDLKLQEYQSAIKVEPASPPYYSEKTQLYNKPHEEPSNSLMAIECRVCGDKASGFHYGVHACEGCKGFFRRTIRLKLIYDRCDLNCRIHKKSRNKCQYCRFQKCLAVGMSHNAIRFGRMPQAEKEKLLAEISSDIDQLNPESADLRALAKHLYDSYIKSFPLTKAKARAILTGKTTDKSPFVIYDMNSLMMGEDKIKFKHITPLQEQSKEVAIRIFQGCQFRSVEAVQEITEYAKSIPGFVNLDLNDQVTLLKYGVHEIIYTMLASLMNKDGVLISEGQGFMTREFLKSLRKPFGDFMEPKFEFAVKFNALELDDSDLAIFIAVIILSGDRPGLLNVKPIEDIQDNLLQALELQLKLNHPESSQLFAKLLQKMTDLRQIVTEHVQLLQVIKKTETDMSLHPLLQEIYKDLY
Ubiquitin carboxyl-terminal hydrolase 1 (Homo sapiens), sequence (O94782 whole entry, looked up): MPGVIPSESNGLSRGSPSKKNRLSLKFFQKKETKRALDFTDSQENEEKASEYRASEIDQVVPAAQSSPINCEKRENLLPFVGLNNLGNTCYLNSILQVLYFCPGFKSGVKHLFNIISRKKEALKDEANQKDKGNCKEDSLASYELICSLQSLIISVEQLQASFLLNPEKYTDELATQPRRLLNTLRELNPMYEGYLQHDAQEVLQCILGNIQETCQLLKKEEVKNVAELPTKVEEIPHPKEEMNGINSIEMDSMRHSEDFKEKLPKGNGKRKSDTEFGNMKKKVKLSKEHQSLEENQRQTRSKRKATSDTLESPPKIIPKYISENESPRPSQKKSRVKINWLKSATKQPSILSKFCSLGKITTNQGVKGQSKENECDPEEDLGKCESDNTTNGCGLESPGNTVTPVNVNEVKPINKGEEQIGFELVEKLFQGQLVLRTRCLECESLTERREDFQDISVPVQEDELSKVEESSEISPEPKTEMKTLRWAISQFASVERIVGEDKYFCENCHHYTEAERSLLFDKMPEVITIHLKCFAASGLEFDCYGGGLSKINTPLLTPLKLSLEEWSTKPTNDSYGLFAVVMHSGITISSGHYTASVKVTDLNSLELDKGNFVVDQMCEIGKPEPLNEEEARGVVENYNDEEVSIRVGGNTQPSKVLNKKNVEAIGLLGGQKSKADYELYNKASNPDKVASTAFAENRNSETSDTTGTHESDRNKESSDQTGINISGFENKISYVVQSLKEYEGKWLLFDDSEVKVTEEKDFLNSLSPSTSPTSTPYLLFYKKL
Thyroid hormone receptor beta (Homo sapiens), sequence (P10828 whole entry, looked up): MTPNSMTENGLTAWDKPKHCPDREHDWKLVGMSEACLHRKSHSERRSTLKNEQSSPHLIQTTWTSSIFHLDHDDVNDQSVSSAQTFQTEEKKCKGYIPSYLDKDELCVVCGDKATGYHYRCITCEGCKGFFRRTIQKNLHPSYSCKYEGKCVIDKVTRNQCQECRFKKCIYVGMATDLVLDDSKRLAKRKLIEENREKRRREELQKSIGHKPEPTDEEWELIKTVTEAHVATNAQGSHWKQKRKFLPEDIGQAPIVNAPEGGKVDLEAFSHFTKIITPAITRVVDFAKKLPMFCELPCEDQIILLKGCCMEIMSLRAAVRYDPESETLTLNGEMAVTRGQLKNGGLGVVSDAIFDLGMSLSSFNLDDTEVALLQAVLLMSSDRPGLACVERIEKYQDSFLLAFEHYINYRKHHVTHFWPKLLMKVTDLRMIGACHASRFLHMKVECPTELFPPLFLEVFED
Retinoic acid receptor RXR-alpha (Homo sapiens), sequence (P19793 whole entry, looked up): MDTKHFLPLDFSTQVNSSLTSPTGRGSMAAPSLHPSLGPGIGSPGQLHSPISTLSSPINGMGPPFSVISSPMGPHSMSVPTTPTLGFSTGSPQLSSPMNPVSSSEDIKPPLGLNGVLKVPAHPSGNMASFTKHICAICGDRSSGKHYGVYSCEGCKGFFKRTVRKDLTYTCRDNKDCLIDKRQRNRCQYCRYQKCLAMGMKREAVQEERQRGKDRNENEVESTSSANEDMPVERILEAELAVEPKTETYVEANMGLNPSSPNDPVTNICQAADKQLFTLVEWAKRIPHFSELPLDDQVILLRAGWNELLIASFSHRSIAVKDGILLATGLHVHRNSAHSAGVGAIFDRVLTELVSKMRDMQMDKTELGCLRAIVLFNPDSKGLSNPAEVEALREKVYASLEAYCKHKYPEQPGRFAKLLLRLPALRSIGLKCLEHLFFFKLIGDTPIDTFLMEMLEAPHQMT
Voltage-gated inwardly rectifying potassium channel KCNH2 (Homo sapiens), sequence (Q12809 whole entry, looked up): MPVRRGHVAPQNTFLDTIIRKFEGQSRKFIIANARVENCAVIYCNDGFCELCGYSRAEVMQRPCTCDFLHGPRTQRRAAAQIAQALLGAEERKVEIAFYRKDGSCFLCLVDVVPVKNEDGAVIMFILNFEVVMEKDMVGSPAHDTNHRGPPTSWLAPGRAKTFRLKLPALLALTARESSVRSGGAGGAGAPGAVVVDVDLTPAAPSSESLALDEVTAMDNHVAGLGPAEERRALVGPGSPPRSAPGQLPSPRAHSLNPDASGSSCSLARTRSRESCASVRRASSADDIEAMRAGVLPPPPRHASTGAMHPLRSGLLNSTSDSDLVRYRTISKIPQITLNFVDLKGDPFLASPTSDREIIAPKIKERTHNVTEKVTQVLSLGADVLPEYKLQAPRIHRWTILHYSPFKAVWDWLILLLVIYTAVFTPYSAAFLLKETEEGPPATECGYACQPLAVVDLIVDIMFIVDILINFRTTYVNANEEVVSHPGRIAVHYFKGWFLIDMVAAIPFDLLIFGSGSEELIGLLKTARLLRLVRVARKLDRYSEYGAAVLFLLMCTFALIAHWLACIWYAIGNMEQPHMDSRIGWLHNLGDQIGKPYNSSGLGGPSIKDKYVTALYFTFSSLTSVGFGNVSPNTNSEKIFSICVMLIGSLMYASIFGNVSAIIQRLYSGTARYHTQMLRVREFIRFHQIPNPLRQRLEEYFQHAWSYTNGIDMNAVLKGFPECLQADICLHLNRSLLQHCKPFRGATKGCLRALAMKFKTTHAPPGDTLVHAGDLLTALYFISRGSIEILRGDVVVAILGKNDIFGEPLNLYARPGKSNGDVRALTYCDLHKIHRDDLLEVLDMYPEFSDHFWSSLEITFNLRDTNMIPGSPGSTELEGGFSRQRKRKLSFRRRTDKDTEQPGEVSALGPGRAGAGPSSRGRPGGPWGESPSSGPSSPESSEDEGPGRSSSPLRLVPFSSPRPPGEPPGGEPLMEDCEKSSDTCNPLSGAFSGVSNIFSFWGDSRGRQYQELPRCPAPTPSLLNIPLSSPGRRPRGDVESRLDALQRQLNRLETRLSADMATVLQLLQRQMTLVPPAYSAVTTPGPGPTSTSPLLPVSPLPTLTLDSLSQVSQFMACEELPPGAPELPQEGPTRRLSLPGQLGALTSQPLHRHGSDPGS
Nuclear receptor subfamily 1 group I member 2 (Rattus norvegicus), sequence (Q9R1A7 whole entry, looked up): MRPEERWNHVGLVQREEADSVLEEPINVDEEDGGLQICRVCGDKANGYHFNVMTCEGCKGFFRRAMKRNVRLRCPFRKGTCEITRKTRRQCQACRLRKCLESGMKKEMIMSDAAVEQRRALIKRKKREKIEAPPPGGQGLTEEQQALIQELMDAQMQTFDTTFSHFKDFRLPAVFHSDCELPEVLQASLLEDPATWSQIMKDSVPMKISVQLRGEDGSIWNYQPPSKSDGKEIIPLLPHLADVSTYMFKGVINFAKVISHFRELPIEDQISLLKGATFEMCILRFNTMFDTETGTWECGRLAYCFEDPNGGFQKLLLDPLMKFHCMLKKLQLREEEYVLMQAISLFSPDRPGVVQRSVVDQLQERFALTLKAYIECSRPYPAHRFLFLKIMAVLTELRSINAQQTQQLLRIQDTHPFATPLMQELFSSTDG
Estrogen receptor (Homo sapiens), sequence (P03372 whole entry, looked up): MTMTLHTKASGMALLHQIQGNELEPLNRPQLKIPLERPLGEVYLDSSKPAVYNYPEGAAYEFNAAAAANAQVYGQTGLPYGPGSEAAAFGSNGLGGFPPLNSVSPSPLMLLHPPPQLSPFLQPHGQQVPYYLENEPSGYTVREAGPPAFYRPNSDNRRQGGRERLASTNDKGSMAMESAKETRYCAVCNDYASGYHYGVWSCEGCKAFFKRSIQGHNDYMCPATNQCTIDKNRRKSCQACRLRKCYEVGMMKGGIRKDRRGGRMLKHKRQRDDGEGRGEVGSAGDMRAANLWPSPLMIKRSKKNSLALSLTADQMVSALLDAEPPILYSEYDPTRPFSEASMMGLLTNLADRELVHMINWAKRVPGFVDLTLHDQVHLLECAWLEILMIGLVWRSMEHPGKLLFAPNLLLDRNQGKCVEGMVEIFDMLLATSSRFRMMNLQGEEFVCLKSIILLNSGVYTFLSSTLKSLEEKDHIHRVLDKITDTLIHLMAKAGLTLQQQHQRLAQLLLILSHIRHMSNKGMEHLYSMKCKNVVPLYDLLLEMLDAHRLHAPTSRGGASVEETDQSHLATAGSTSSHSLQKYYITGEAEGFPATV
Tumor necrosis factor (Homo sapiens), sequence (P01375 whole entry, looked up): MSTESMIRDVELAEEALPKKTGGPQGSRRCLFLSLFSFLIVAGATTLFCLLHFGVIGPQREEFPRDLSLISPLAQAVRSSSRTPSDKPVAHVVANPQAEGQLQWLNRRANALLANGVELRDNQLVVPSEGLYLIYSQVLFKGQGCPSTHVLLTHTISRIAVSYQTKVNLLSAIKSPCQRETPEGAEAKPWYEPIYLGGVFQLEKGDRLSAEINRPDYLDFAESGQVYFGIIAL

COCC(=O)O
0.473% and -13.2%: max response [9]
inactive: Potency [1] | Potency [2] | Potency [3] | Potency [4] | Potency [5] | Potency [6] | outcome [7] | outcome [8] | outcome [10] | outcome [11] | activity change % (negative = inhibition) [12] -5.02% and -7.68% | Potency [13] | activation [14] 0.0042% and -6.16% | Potency [15] | outcome [16] | Potency [17] | Potency [18] | max response [19] 1.77% and 0.862%

Cc1ccc([N+](=O)[O-])cc1N
-6.56% and -2.61%: max response [9]
inactive: Potency [1] | Potency [2] | Potency [3] | Potency [4] | Potency [5] | Potency [6] | outcome [7] | outcome [8] | outcome [10] | outcome [11] | activity change % (negative = inhibition) [12] 15.7% and 9.17% | Potency [13] | activation [14] -1.56% and -5% | Potency [15] | outcome [16] | Potency [17] | Potency [18] | max response [19] 0.691% and 2.27%

COc1ncc2nc(-c3ccccc3)c(=O)n(CCc3ccccc3)c2n1
inactive: Potency [20]

O=C(O)c1ccc(O)cc1O
-5.03% and -19.7%: max response [9]
inactive: Potency [1] | Potency [2] | Potency [3] | Potency [4] | outcome [7] | outcome [8] | outcome [10] | outcome [11] | activity change % (negative = inhibition) [12] 0.5% and 23.9% | Potency [13] | activation [14] -0.261% and 0.22% | Potency [15] | outcome [16] | Potency [17] | Potency [18] | max response [19] 10.9% and 2.3%

Cc1ccccc1-c1ccc2ncnc(NCCN3CCOCC3)c2c1
inactive: Potency [20]

COCCn1c(=O)c(-c2ccc(F)cc2)nc2cnc(Oc3ccccc3)nc21
inactive: Potency [20]

CCNc1ncc2nc(CCc3ccccc3)c(=O)n(C3CC3)c2n1
inactive: Potency [20]

N#Cc1cccc(-c2ccc3ncnc(NCc4cccs4)c3c2)c1
active: Potency [20] 22.4 µM

O=c1c(-c2ccccc2)nc2cnc(N3CCOCC3)nc2n1CCc1ccccc1
inactive: Potency [20]

ClCCCl
-4.78% and -12% and 1.75%: max response [9]
inactive: Potency [1] | Potency [2] | Potency [3] | Potency [4] | Potency [5] | Potency [6] | outcome [7] | outcome [8] | outcome [10] | outcome [11] | activity change % (negative = inhibition) [12] 4.14% and 2.63% and 8.67% | Potency [13] | activation [14] 0.154% and -1.95% and -0.964% | Potency [15] | outcome [16] | Potency [17] | Potency [18] | max response [19] 1.44% and 0.0885% and 1.57%

O=NO
-10.7% and -17.9%: max response [9]
inactive: Potency [1] | Potency [2] | Potency [3] | Potency [4] | outcome [7] | outcome [8] | outcome [10] | outcome [11] | activity change % (negative = inhibition) [12] -1.68% and 1.18% | Potency [13] | Potency [15] | outcome [16] | Potency [17] | Potency [18] | max response [19] 3.2% and 1.29%

S=C1NC=NC2N=CNC12 (stereo not given)
active: Potency [14] 10 µM
inactive: Potency [1] | Potency [2] | Potency [3] | Potency [20] | outcome [11] | Potency [13] | Potency [15] | max response [19] -8.03%
